The record followed here is PubChem BioAssay (NCI).

Compounds without any hit were thinned out: in the full panel of roughly 83,000, 20% have a hit.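 Single-concentration screen, 48 h exposure, 96-well plates. Endpoint: percent growth. Below 10 = active.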 A number with no mark means an inactive call. Calls of active or inactive are those of the source.

In this experiment the test system is SR leukemia. Nature of the experiment: NCI-60 one-dose screen, 48 h (100 = growth as untreated, 0 = no growth, -100 = all killed). Conditions: 10 µM. The procedure:
Growth inhibition of the SR human tumor cell line is measured as a screen for anti-cancer activity. Cells are grown in 96 well plates and exposed to the test compound for 48 hours. Compounds are tested at a single concentration, which is 10^-5 M for most compounds. The reported endpoint is percent growth (GI% or GIPRCNT), where numbers from 0 - 100% represent growth inhibition, and numbers from -100% - 0 represent cell death. For example, a value of 40 represents 60% growth inhibition. A value of 0 means no net growth occurred over the course of the experiment. A value of -40 indicates 40% of cells at the beginning of the experiment died by the end of the experiment. A value of -100 means all cells are dead at the end of the experiment.
NCI-60 Human Tumor Cell Lines Screen was performed using the standard one-dose NCI protocol, which is described in more detail at https://dtp.cancer.gov/discovery_development/nci-60/default.htm.
Compounds with GIPRCNT values below 10 were considered active. Activity score was based on GIPRCNT using the following formula: […]
Score is 0 for GIPRCNT values of 100 or above, 50 for GIPRCNT values of 0, and 100 for GIPRCNT values of -100.
On to `O=C1/C(=C\c2ccc(F)cc2)CN(C(=O)c2ccccc2)C/C1=C\c1ccc(F)cc1`, for which the growth is -15.1% (active).
In the case of `O=C(Nc1ccc(Cl)c(Cl)c1)Nc1c(Oc2ccc(Cl)c(Cl)c2)ccc(Cl)c1S(=O)(=O)O` it was 1.34% (active).
On to `Cc1cc(=O)[nH]c(N/N=C/c2ccccc2O)n1`, for which the growth is 26.8%.
In the case of `CCN(CC)CCOc1nc2ccc(OC)cc2c2c1-c1ccc(OC)cc1C2=O` it was -14.8% (active); in that of `Cc1nc2ccc(CN(C)c3ccc(C(=O)N[C@@H](CCC(=O)O)C(=O)O)s3)cc2c(=O)[nH]1`, 44.6%; in that of `COc1cc(C(=C2O[C@@H]([C@H]3COC(C)(C)O3)[C@H]3OC(C)(C)O[C@@H]23)c2cc(OC)c(OC)c(OC)c2)cc(OC)c1OC`, 90.6%.
As for `CN(C)c1ccc(Cc2ccc(N(C)C)cc2Cl)c(Cl)c1`, the growth is 88.9%.
Take `O=C(CCCCC(=O)Nc1ccc2c(c1)/C(=C/c1ccc[nH]1)C(=O)N2)NO`: the growth is 45.4%.
In the case of `CC(C)=NNc1ncnc2c1ncn2C1OC(CO)C(O)C1O` (stereo not given) it was 14.4%; in that of `N#Cc1ncc(-c2cc(F)c(F)c(F)c2)c(NC2CCCCCC2)n1`, 78.8%.
In the case of `COc1ccc2c(c1)C(=O)c1c-2c(OCCN(C)C)nc2ccccc12`, the growth was 1.16% (active).
In the case of `O=C1N=NC2=C1c1c3ccccc3c(O)n1CC2` it was 103%; in that of `Cc1ccc(S(=O)(=O)OCCN(CCOS(=O)(=O)c2ccc(C)cc2)c2c[nH]c(=O)[nH]c2=O)cc1`, 104%.
In the case of `COc1cc(Cc2cc(-c3ccc(Cl)cc3)n[nH]c2=O)ccc1O` it was -35.7% (active); in that of `CCN(CC)CCC(=O)Nc1cccc2c1C(=O)c1c(c(O)c3ccccc3c1O)C2=O`, 6.44% (active); in that of `COc1cc(Cl)cc(-c2nn(-c3cccc(NC(=O)Nc4ccc(Cl)c(C(F)(F)F)c4)c3)cc2-c2ccncc2)c1`, -27.5% (active).
`O=C(Nc1ccncc1)C(=O)c1cn(S(=O)(=O)c2cccc(Cl)c2)c2ccccc12`: the growth was 12%.
The same measure for `Cc1ccc(NC(=O)Nc2nc3ccccc3s2)cc1NC(=O)Nc1nc2ccccc2s1`: 55.5%.
The same measure for `CC(C)N(CCNc1nc(C(Cl)(Cl)Cl)nc2cc(Cl)ccc12)C(C)C`: -28.4% (active).
The same measure for `Clc1nc(Cl)c2c(ncn2C/C=C\Cn2cnc3c(Cl)nc(Cl)nc32)n1`: -66.3% (active); for `COc1ccc(-c2nn(-c3cccc(NC(=O)Nc4cccc(C(F)(F)F)c4)c3)cc2-c2ccncc2)cc1Cl`: 4.34% (active).
For `NC(=O)CC1(c2ccccc2)CCCCC1`, the growth was 90.9%.
Consider `COc1ccccc1/C=C/C(=O)c1ccccc1`, for which the growth was 10.5%.
On to `COc1ccc(C2=NN(C(=O)c3ccc(S(C)(=O)=O)cc3)C(c3ccc(OC)c(OC)c3)C2)c(OC)c1` (stereo not given), for which the growth is 97.2%.
In the case of `O=C(N/N=C/c1cc2ccccc2c2ccccc12)c1cc(O)c(O)c(O)c1` it was 9.56% (active); in that of `CCCCN(CCCC)CCCCCCCCC(O)c1cc2ccccc2c2ccccc12` (stereo not given), 37.6%; in that of `COc1ccccc1CNCCN1C(=O)c2ccc3c4c(ccc(c24)C1=O)C(=O)N(CCNCc1ccccc1OC)C3=O`, -47.1% (active).
With `COc1cc(Cl)cc(-c2nn(-c3cccc(NC(=O)Nc4cc(C(F)(F)F)cc(C(F)(F)F)c4)c3)cc2-c2ccncc2)c1`, the growth was -37.9% (active).
The same measure for `O=C(Nc1cccc(Cl)c1)Nc1nccs1`: 78.5%; for `O=[N+]([O-])c1cccc(-c2ncc(-c3ccc(Cl)cc3Cl)[nH]2)c1`: -36.6% (active); for `Cc1cc(N(CCCNc2ccnc3cc(Cl)ccc23)Cc2ccc3c(c2)OCO3)nc(N2CCOCC2)n1`: -27.7% (active).
The same measure for `O=C(/C=C/c1cc2ccccc2[nH]c1=O)c1ccc2c(c1)OCO2`: 52.5%; for `COC(=O)c1ccc(=O)oc1`: 89.2%; for `Cc1ccc(NC(=O)Nc2c(Cl)cccc2Cl)cn1`: 59.1%.
For `CC(=O)n1c(-c2ccc(Cl)c(Cl)c2)cn(-c2ccc(Cl)cc2)c1=O`, the growth was 0.989% (active).
As for `COc1ccc2c(c1)sc1nc(-c3ccccc3)c(-c3ccsc3)n12`, the growth was 6.49% (active).
The same measure for `COc1ccc(Cl)cc1C(=O)Nc1nc2ccc(Cl)cc2s1`: 87.7%; for `O=C(O)c1ccc(P(=O)(O)O)c([N+](=O)[O-])c1`: 87.7%; for `O=C(N/N=C\c1cc(Cl)ccc1[N+](=O)[O-])c1ccco1`: 123%.
Take `ClC(Cl)(Cl)c1nc2nccnc2[nH]1`: the growth was 102%.
